Measured values taken from PubChem BioAssay AID1578 (Sanford-Burnham Center for Chemical Genomics, 2009).
Screen size: about 290,000 compounds; about 3,000 (1%) were called active. This is one part of a sample in which actives are shown more often than they occur. A number with no mark means an inactive call. Rule as the data show it: active = inhibition mostly above about 36% (no sharp cut-off); inactive = mostly below about 34%.

Assay: NOD1 signaling inhibitors, primary screen, cell-based, luminescence, uHTS (AID 1578);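 also: HEK-293T reporter cells stimulated with the NOD1 agonist gamma-tri-DAP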
Details: NOD1-driven NF-kB luciferase reporter cells, at 4 µM, active compounds read high
`CCc1nnc(NC(=O)CCC(=O)N2CCC(Cc3ccccc3)CC2)s1` showed an inhibition of -19.4%. In the case of `COc1cccc(-c2cc(C(F)(F)F)nc(-n3cncn3)n2)c1`, the inhibition is reported as 97.6% (active). In the case of `C=CCNC(=O)c1ccccc1NC(=O)COc1ccccc1`, the inhibition is reported as 27.8%. In the case of `O=C(NCCCn1ccnc1)/C(=C\c1cccnc1)NC(=O)c1ccco1`, the inhibition is reported as -5.2%. For `O=C1CCCCC1Sc1nnc(-c2ccc3c(c2)OCO3)o1` (stereo unspecified), the inhibition was 87.4% (active). With `O=C(Nc1ccc(S(=O)(=O)Nc2nccs2)cc1)c1ccc(N2C(=O)c3ccccc3C2=O)cc1` the inhibition was -25.2%. `CC(C)(C)N1C(=O)[C@H]2[C@@H](c3ccc(Br)cc3)N3C(=O)N(c4cccc(Br)c4)C(=O)[C@@]3(Cc3ccccc3)[C@H]2C1=O` showed an inhibition of -11.7%. Molecule `Cc1ccc(NC2=CC(=O)CC(c3ccc(Cl)cc3)C2)cc1` (stereo unspecified) has an inhibition of -10.3%. `OC(COc1ccccc1)CN1CCC(Cc2ccccc2)CC1` (stereo unspecified) showed an inhibition of -20.8%. Work on `Cc1cc(C)nc(NC(=O)Cc2ccc([N+](=O)[O-])cc2)c1` yielded an inhibition of -15.5%. With `CCc1c(C)nc(Nc2nc(C)c3ccc(OC)cc3n2)[nH]c1=O` the inhibition was -7.1%. `COc1ccc2nc(N3C(=O)CNC3=S)sc2c1` showed an inhibition of -9.5%. Work on `O=C(NCc1ccncc1)C(=O)Nc1nc(C23CC4CC(CC(C4)C2)C3)cs1` yielded an inhibition of -11.3%. For `O=C(COc1ccccc1Cl)NCCCNC(=O)c1cnccn1`, the inhibition was 27.3%. In the case of `O=c1[nH]c(C2CCN(S(=O)(=O)c3ccc(C(F)(F)F)cc3)CC2)nc2c1nnn2Cc1ccccc1`, the inhibition is reported as -8.3%. With `CC(=O)Nc1cccc(NC(=O)c2ccc(C(=O)Nc3cccc(NC(C)=O)c3)nc2)c1` the inhibition was -19.3%. In the case of `COc1ccc(CN(C)C(=O)c2cnc(OC)cc2C(F)(F)F)c(OC)c1`, the inhibition is reported as 1%. With `COc1ccc(C#Cc2ccc3c(=O)c4ccccc4n(C)c3c2)cc1` the inhibition was 25.7%. Work on `COC(=O)c1cn(NC(=O)c2cnccn2)c(=O)c2ccccc12` yielded an inhibition of 3%. `COc1cc(OC)cc(-c2nnc(Nc3nc4c(F)cccc4s3)o2)c1` gave an inhibition of 21%. Work on `COc1ccc(NC(=O)CSc2ccc(-c3sc(C)nc3C)nn2)cc1OC` yielded an inhibition of -3.5%. Molecule `C=CCN(CC=C)CC(=O)Nc1cccc(Oc2cnccn2)c1` has an inhibition of 1.4%. In the case of `COc1ccc(Br)cc1C(=O)NC(=S)Nc1ccc2[nH]c(=O)[nH]c2c1`, the inhibition is reported as -35.1%. Work on `Cc1cc(C)c2nc3nc(C)c(C)cc3c(N)c2c1` yielded an inhibition of -27.3%. `Nn1c(Cc2ccccc2)n[nH]c1=S` gave an inhibition of -24.7%. In the case of `CC(C)(C)c1cc(NC(=O)Nc2ccc(Br)cc2Cl)no1`, the inhibition is reported as -19.7%. Work on `COC(Cn1c(-c2cccc(S(=O)(=O)N(C)C)c2)n[nH]c1=S)OC` yielded an inhibition of -34.1%. With `CCCSC(=S)c1c(C)[nH]n(-c2ccccc2)c1=O` the inhibition was 50.5% (active). For `CC(=O)Nc1ccc(C(=O)OCC(=O)Nc2c(F)cccc2F)cc1`, the inhibition was -4.7%. `Cc1nc2c(c(=O)n1Cc1ccccc1Cl)c1nc3ccccc3nc1n2Cc1ccco1` gave an inhibition of 17.8%. Work on `Cc1c(C(=O)NCCSCc2cccc(C(F)(F)F)c2)cnn1-c1ccc(F)cc1` yielded an inhibition of -3.5%. `Cc1ccc(-c2noc(CCCC(=O)NCC3CCCO3)n2)cc1` (stereo unspecified) showed an inhibition of 8.8%. Molecule `O=C(O)c1cccc(Nc2c3ccccc3nc3ccccc23)c1` has an inhibition of -9%. For `c1ccc(CNc2nc(-c3cccs3)nc3ccccc23)nc1`, the inhibition was -27.4%. In the case of `Fc1ccc(NC(=S)Nc2ccc(F)c(Cl)c2)cc1Cl`, the inhibition is reported as 74.1% (active). With `COC(=O)c1ccc2nc(NC(=O)C(C)(C)C)sc2c1` the inhibition was 35.8%. With `COCCCNC(=S)Nc1ccccc1C` the inhibition was -13.2%. For `Cc1cc(NC(=O)CN(C)CCOc2ccccc2)ccc1Br`, the inhibition was 7.6%. For `C/C(=N\NC(=O)c1ccccc1O)c1cccs1`, the inhibition was 69.7% (active). In the case of `COc1cccc2cc(C(=O)OC3CCN(C)CC3)c(=O)oc12`, the inhibition is reported as -29.1%. For `CCCCN1CN(S(=O)(=O)c2ccc(OC)cc2)c2nc3ccccc3nc21`, the inhibition was -13.8%. `CCOCCn1c(=NC(=O)/C=C/c2ccccc2Cl)sc2cc(NC(C)=O)ccc21` showed an inhibition of 18.1%. For `O=C(O)C(Cc1ccccc1)N1C(=O)/C(=C/c2ccccc2)SC1=S` (stereo unspecified), the inhibition was 40.1%. In the case of `CC1CN(Cc2ccccc2)c2ccccc2NC1=S` (stereo unspecified), the inhibition is reported as 108% (active). Work on `COc1ccc(OC)c(-c2csc(NC(=O)Cc3ccc(OC)c(OC)c3)n2)c1` yielded an inhibition of 25.1%. Work on `O=C(O)c1ccc2c(c1)ncn2C1CCCCC1` yielded an inhibition of -10.3%. In the case of `Cc1cccc(NC(=S)/N=C(\N)Nc2nc(C)c3cc(C)ccc3n2)c1`, the inhibition is reported as 23.1%. Work on `O=C(Nc1ccccc1)c1cnc2ccccc2n1` yielded an inhibition of -56.8%. `COc1ccc(N(CC(=O)NCc2ccccc2)S(=O)(=O)c2c(C)nn(C)c2C)cc1` gave an inhibition of -15.5%. With `CCOC(=O)N1CCC(Nc2c(Nc3cccc(CC)c3)c(=O)c2=O)CC1` the inhibition was 18.1%. Work on `Cc1ccc2c(Cl)cc(Cl)c(OCC(=O)NC(C)(C)C)c2n1` yielded an inhibition of -11.5%. Molecule `COc1ccc(Cc2nnc(NC(=O)c3cccc(F)c3)s2)cc1OC` has an inhibition of -8%. Work on `Cc1csc(NC(=O)c2cc3c(s2)CCCC3)n1` yielded an inhibition of -106%. Molecule `COc1cccc(OCc2cc(C(=O)N3CCC(c4ccncc4)CC3)no2)c1` has an inhibition of 26.7%. With `CN(CC(=O)Nc1ccc(Cl)c(C(F)(F)F)c1)C(=O)CC1Sc2ccccc2NC1=O` (stereo unspecified) the inhibition was -18.8%. In the case of `CCOc1ccc(/C=C/C(O)=C2/C(=O)NC3(C)CC2c2ccccc2O3)cc1OC` (stereo unspecified), the inhibition is reported as 46.7%. With `COc1cc(C2NC(=S)NC(C)=C2C(=O)Nc2ccc(C)cc2)ccc1O` (stereo unspecified) the inhibition was -50%. `O=C1C=C(c2cccs2)C[C@H](c2ccccc2)[C@H]1n1nnc([N+](=O)[O-])n1` gave an inhibition of 42.1%. `Cc1ccc(S(=O)(=O)N2CCN(c3ccc([N+](=O)[O-])cn3)CC2)cc1` gave an inhibition of -9.1%. `CN(C)CCNC(=O)/C(=C/c1ccc(-c2ccc(Cl)cc2)o1)NC(=O)c1ccccc1` gave an inhibition of -19.3%. Molecule `CSCC[C@H](NC(=O)[C@H]1CC[C@H](CNC(=O)[C@@H]2CCCN2)CC1)C(=O)O` has an inhibition of -8.2%. With `NC(=O)COC(=O)C1CSC2(c3ccc(F)cc3)CCC(=O)N12` (stereo unspecified) the inhibition was -7.5%. For `O=S(=O)(c1ccc(S(=O)(=O)N2CCC(O)CC2)cc1)N1CCCC1`, the inhibition was 29.3%. Work on `CCN(CC)S(=O)(=O)c1cc(NC(=O)Cn2cnc3ccccc3c2=O)ccc1C` yielded an inhibition of -1.6%. For `N/C(=N\OC(=O)c1ccc(Cl)cc1Cl)c1ccccn1`, the inhibition was 51.2% (active). Molecule `Cc1[nH]c(C)c(S(=O)(=O)NCc2ccc(Cl)cc2)c1C(=O)N1CCCC1` has an inhibition of -23.5%. With `O=C(CSc1cn[nH]n1)Nc1ccccc1C(F)(F)F` the inhibition was -20.2%. With `O=C(CSc1cccc2cccnc12)N/N=C/c1cccc(O)c1` the inhibition was -22%. `COc1cc(/C=C(/C#N)c2nc(-c3cc4ccccc4oc3=O)cs2)cc([N+](=O)[O-])c1O` gave an inhibition of 6.6%. Work on `COc1cc(NC(=O)/C=C/c2ccccc2[N+](=O)[O-])cc(OC)c1` yielded an inhibition of -36.1%. For `CCOC(=O)c1ccc(N=c2sc(C(=O)OC)cc(=O)n2Cc2ccc3c(c2)OCO3)cc1`, the inhibition was 22.1%. For `COc1ccc(C(=O)NNC(=S)NC(=O)c2ccc(Br)o2)cc1OC`, the inhibition was 37.6% (active). In the case of `Cc1cc(C(=O)COC(=O)c2ccccc2O)c(C)n1Cc1cccs1`, the inhibition is reported as 99.2% (active). In the case of `CCC(=O)c1c[nH]c(C(=O)N2CCOCC2)c1`, the inhibition is reported as -10.3%. Molecule `COc1cccc2cc(C(=O)C3=C(O)C(=O)N(CCN4CCOCC4)C3c3ccc(C(C)(C)C)cc3)oc12` (stereo unspecified) has an inhibition of -11.6%. For `Cn1c(Cl)cnc1C1CC(=O)c2cc(Cl)ccc2O1` (stereo unspecified), the inhibition was 76.3% (active). For `c1ccc(-c2ccccn2)nc1`, the inhibition was -28.9%. Molecule `CCOc1ccc(NC(=O)C2CCN(S(=O)(=O)c3ccc4c(c3)CC(C)N4C(C)=O)CC2)cc1` (stereo unspecified) has an inhibition of -19.4%. Work on `Nc1cccc2nc3ccccc3cc12` yielded an inhibition of -65%. For `NNC(=O)c1csc(Cc2c(Cl)sc3ccc(Cl)cc23)n1`, the inhibition was 11.9%. With `Clc1ccc2nnnc(-c3ccccc3)c2c1` the inhibition was 63.1% (active). In the case of `Cc1ccc(Cl)cc1N1CCN(Cc2nnnn2Cc2ccco2)CC1`, the inhibition is reported as -5.9%. With `CC1Cc2ccccc2N1CC(=O)Nc1ccc(S(=O)(=O)N(C)C)cc1` (stereo unspecified) the inhibition was -7.7%. Work on `O=C(Nc1cccnc1)c1cc(-c2ccc(Br)cc2)nc2ccccc12` yielded an inhibition of -14.6%. Work on `Cc1ccc(C(NC(=O)N2CCOCC2)=C(Cl)Cl)cc1F` yielded an inhibition of 32.1%. With `C=CCn1c(C)cc(C2=NNC(=Nc3ccc(C)cc3)SC2)c1C` the inhibition was -66.7%. `O=C(NCc1ccc2c(c1)OCO2)c1cc2ccccc2oc1=O` showed an inhibition of 11.3%. `CCc1cc(=O)oc2cc(C)cc(OCC(C)=O)c12` gave an inhibition of -8.5%. In the case of `O=C(O)c1cccc(NC(=S)N/N=C/c2ccccc2OCc2cccc(Br)c2)c1`, the inhibition is reported as -13.5%. Work on `O=C(COC(=O)c1ccc(S(=O)(=O)N2CCc3ccccc3C2)cc1)NC1CCS(=O)(=O)C1` (stereo unspecified) yielded an inhibition of 3.9%. In the case of `COc1ccc(Cl)cc1NC(=O)CN1C(=O)NC2(CCCC2)C1=O`, the inhibition is reported as -8.5%. Work on `CN1CCN(C(=O)N2CCNC2=O)CC1` yielded an inhibition of -22%. Work on `COC(=O)c1cc(-c2ccccc2)sc1NC(=O)c1cc(C)on1` yielded an inhibition of -4.3%. Work on `CN(C)C1(CN=Cc2cc(Cl)cc([N+](=O)[O-])c2O)CCCCC1` yielded an inhibition of -19%. `O=[N+]([O-])c1cccc(OCC(O)CN2CCN(S(=O)(=O)c3cc(Cl)ccc3Cl)CC2)c1` (stereo unspecified) showed an inhibition of 15.6%. `CCOC(=O)c1ccc(N2C(=O)c3n[nH]c(C)c3C2c2cccnc2)cc1` (stereo unspecified) gave an inhibition of 9.9%.
